From PubChem BioAssay come the findings set out here.

Where “and” joins values, the source holds several entries; their conditions need not be identical. Identical values can stand only once. Calls of active or inactive are those of the source.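 The calls were made as follows, unless noted: active = compounds whose cell count with miR-34 switched on is under 0.7 times the count with it off; inactive = the rest.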

Assay [1] in a line: viability loss with induced miR-34 in A549 – imaging, A549 dox-inducible miR-34, nuclei and caspase counts, primary screen (AID 1347080). Also: test concentration not given here. Particulars: A549 miR-34 inducible, Hoechst nuclei count, 48 h.
Assay [2] can be described thus: MELAS cybrid and Rieske KO viability enhancers – cell-based, MELAS cybrids, Rieske KO mouse fibroblasts, CellTiter-Glo, primary screen (AID 1508586;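 active = mean z-score across replicates of 1.96 or higher in either the MELAS or the Rieske mutant cell line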;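 also: test concentration not given here; z relative to plate mean and SD of compound and empty wells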). Particulars: low glucose. On the technique in general: In ATP-based viability assays light output follows the ATP content of the culture.
The nature of assay [3]: galactose survival enhancers in mitochondrial complex I cybrids – cell-based, galactose medium, ATP luminescence, primary screen (AID 1645843;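 active = z-score of at least 1.8 in each of two replicates, scored against plate mean and spread of sample wells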;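 also: positive z means more ATP and so rescue of galactose-driven cybrid death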). Particulars: complex I mutant cybrid cells, 72 h, stronger effect = higher value.
[4] abbreviates: stronger effect = lower value, cell number ratio, induced over uninduced.
Where [5] appears, read: measured here: relative caspase fold change +Dox/-Dox.
[6] abbreviates: measured here: total cells with miR-34 induction, stronger effect = lower value.
Where [7] appears, read: measured here: total cells without miR-34 induction.
Where [8] appears, read: MELAS cybrid survival, CellTiter-Glo 48 h, stronger effect = higher value.
The mark [9] stands for this setting: Rieske KO mouse fibroblast survival, CellTiter-Glo 72 h.

With `Cc1cc(-c2cnn(CC(=O)Nc3ccnn3Cc3ccccc3)c2)nc(N)n1`, the fold change in assay [1] (setting [4]) was 0.926 (inactive); in assay [1] (setting [5]), 0.917. Further, the values for the cell count in assay [1] (setting [6]) and in assay [1] (setting [7]) were 8320 and 8980, respectively. Besides, the z-score is -0.562 (inactive) in assay [2] (setting [8]), 0.0522 in assay [2] (setting [9]) and -0.58 (inactive) in assay [3].

As for `Cc1ccc2nc(C3CCCN3c3ncc(C)c(-c4cnn(C)c4)n3)[nH]c2c1` (stereo not drawn), the fold change in assay [1] (setting [4]) was 0.91 (inactive); in assay [1] (setting [5]), 1.37. For the same molecule, the cell count in assay [1] (setting [6]) was found to be 7980; in assay [1] (setting [7]), 8770. Besides, the z-score in assay [2] (setting [8]) is -0.0346 (inactive); in assay [2] (setting [9]) it was 0.328; in assay [3], -0.325 (inactive).

On to `CCC(C)(C)c1nnc(NC(=O)NCc2ccco2)s1`, for which the fold change in assay [1] (setting [4]) was 0.9 (inactive); in assay [1] (setting [5]), 1.07. Further, the cell count in assay [1] (setting [6]) was determined as 8900; in assay [1] (setting [7]), 9890. The z-score in assay [2] (setting [8]) is 0.377 (inactive); in assay [2] (setting [9]), -0.396; in assay [3] it was 3.32 (active).

`OC(CNCC(O)C1CCc2cc(F)ccc2O1)C1CCc2cc(F)ccc2O1` (stereo not drawn): the fold change was 1.62 (inactive) in assay [1] (setting [4]) and 0.335 in assay [1] (setting [5]). The values for the cell count in assay [1] (setting [6]) and in assay [1] (setting [7]) were 2500 and 1540, respectively. Moreover, the z-score in assay [2] (setting [8]) was 0.602; in assay [2] (setting [9]), 2.88; in assay [3], -2.66 (inactive).

Regarding `Cc1ccc(-n2cc(-c3nc4c(cnn4Cc4cccnc4)[nH]3)cn2)cc1`, the fold change in assay [1] (setting [4]) was 0.858 (inactive); in assay [1] (setting [5]), 2.02. The cell count in assay [1] (setting [6]) turned out to be 7150; in assay [1] (setting [7]) it was 8340. Moreover, the z-score in assay [2] (setting [8]) is 0.697 (inactive); in assay [2] (setting [9]), 0.0385; in assay [3] it was -0.445 (inactive).

Take `COC1C=CO[C@@]2(C)Oc3c(C)c(O)c4c(O)c(c(C=NN5CCN(C6CCCC6)CC5)c(O)c4c3C2=O)NC(=O)C(C)=CC=CC(C)C(O)C(C)C(O)C(C)C(OC(C)=O)C1C` (stereo partly drawn): the fold change was 1.26 (inactive) and 0.937 (inactive) in assay [1] (setting [4]); 1.41 and 0.74 in assay [1] (setting [5]). For the same molecule, the cell count in assay [1] (setting [6]) was 6670 and 7260; in assay [1] (setting [7]), 5310 and 7750. In addition, the z-score in assay [2] (setting [8]) was -0.432 (inactive); in assay [2] (setting [9]) it was -0.0629; in assay [3], 0.32 (inactive).

For `CCn1ccnc1CN(C)C(=O)c1cc(-c2cnc(N)nc2)nc2cc(C)ccc12`, the fold change in assay [1] (setting [4]) is 0.962 (inactive); in assay [1] (setting [5]), 1.43. Moreover, the cell count in assay [1] (setting [6]) was 9170; in assay [1] (setting [7]), 9540. Moreover, the z-score in assay [2] (setting [8]) was -0.0965 (inactive); in assay [2] (setting [9]), 0.497; in assay [3], 0.64 (inactive).

As for `Cc1c(Br)c(=O)oc2c(Br)c(O)ccc12`, the values for the fold change in assay [1] (setting [4]) and in assay [1] (setting [5]) were 0.86 (inactive) and 0.806, respectively. In addition, the cell count in assay [1] (setting [6]) is 8490; in assay [1] (setting [7]), 9870. Also, the z-score in assay [2] (setting [8]) is 0.723 (inactive); in assay [2] (setting [9]), -0.168; in assay [3], -0.145 (inactive).

As for `Cc1csc(CNc2nccc(-c3cn(C)nc3C)n2)n1`, the fold change in assay [1] (setting [4]) was 0.888 (inactive); in assay [1] (setting [5]), 0.815. Besides, the cell count in assay [1] (setting [6]) came out at 8410; in assay [1] (setting [7]), 9480. Further, the results for the z-score in assay [2] (setting [8]), in assay [2] (setting [9]) and in assay [3] were -0.307 (inactive), 0.16 and -0.445 (inactive), respectively.

`Cc1cc(C)nc(-c2cnn(CC(=O)Nc3cc(C)nn3-c3ccccn3)c2)n1`: the fold change was 0.882 (inactive) in assay [1] (setting [4]) and 1.32 in assay [1] (setting [5]). Besides, the cell count worked out at 5870 in assay [1] (setting [6]) and 6650 in assay [1] (setting [7]). Besides, the z-score in assay [2] (setting [8]) is -0.672 (inactive); in assay [2] (setting [9]), -0.181; in assay [3], -0.415 (inactive).

As to `COc1ccc(-c2oc3c(CC=C(C)C)c(OC4OC(CO)C(O)C(O)C4O)cc(O)c3c(=O)c2OC2OC(C)C(O)C(O)C2O)cc1` (stereo not drawn), the fold change is 0.929 (inactive) and 0.864 (inactive) in assay [1] (setting [4]); 1.15 and 1.26 in assay [1] (setting [5]). Besides, the cell count was 9660 and 9050 in assay [1] (setting [6]); 10400 and 10500 in assay [1] (setting [7]). The z-score is -0.309 (inactive) in assay [2] (setting [8]), 0.107 in assay [2] (setting [9]) and 0.865 (inactive) in assay [3].

`Nc1nc(NC(Cn2ccnc2)c2ccccc2)c2cn[nH]c2n1` (stereo not drawn): the figures for the fold change in assay [1] (setting [4]) and in assay [1] (setting [5]) were 0.958 (inactive) and 1.04, respectively. Besides, the cell count in assay [1] (setting [6]) was found to be 9810; in assay [1] (setting [7]), 10200. Besides, the figures for the z-score in assay [2] (setting [8]), in assay [2] (setting [9]) and in assay [3] were -0.353 (inactive), -0.318 and -0.495 (inactive), respectively.

Turning to `O=C(CC(=O)C(F)(F)F)c1cccs1`, the fold change is 0.883 (inactive) in assay [1] (setting [4]) and 0.164 in assay [1] (setting [5]). Also, the cell count was determined as 8190 in assay [1] (setting [6]) and 9270 in assay [1] (setting [7]). The values for the z-score in assay [2] (setting [8]), in assay [2] (setting [9]) and in assay [3] were -1.06 (inactive), 0.275 and -0.485 (inactive), respectively.

For the molecule `COc1ccc(C=CC(=O)O)cc1O`, the values for the fold change in assay [1] (setting [4]) and in assay [1] (setting [5]) were 0.917 (inactive) and 0.34, respectively. Moreover, the cell count in assay [1] (setting [6]) amounted to 9250; in assay [1] (setting [7]), 10100. Moreover, the z-score is 0.642 (inactive) in assay [2] (setting [8]), -0.171 in assay [2] (setting [9]) and 0.285 (inactive) in assay [3].

In the case of `Cc1nc2cc(C(=O)N(C)Cc3cc(-c4cccnc4)no3)ccc2s1`, the values for the fold change in assay [1] (setting [4]) and in assay [1] (setting [5]) were 0.86 (inactive) and 2.36, respectively. The cell count in assay [1] (setting [6]) was found to be 6380; in assay [1] (setting [7]), 7420. Besides, the results for the z-score in assay [2] (setting [8]), in assay [2] (setting [9]) and in assay [3] were -0.957 (inactive), -0.223 and -0.55 (inactive), respectively.

As to `Cc1nn(C)c(C)c1-c1ccnc(N(C)Cc2cc(-c3ccccn3)no2)n1`, the values for the fold change in assay [1] (setting [4]) and in assay [1] (setting [5]) were 0.81 (inactive) and 1.13, respectively. Also, the cell count is 6820 in assay [1] (setting [6]) and 8420 in assay [1] (setting [7]). For the same molecule, the z-score was -0.553 (inactive) in assay [2] (setting [8]), 0.716 in assay [2] (setting [9]) and -0.45 (inactive) in assay [3].

With `COc1ncccc1C(=O)N1CCOc2ccccc21`, the fold change in assay [1] (setting [4]) is 1 (inactive); in assay [1] (setting [5]) it was 1.28. The values for the cell count in assay [1] (setting [6]) and in assay [1] (setting [7]) were 8450 and 8420, respectively. In addition, the z-score in assay [2] (setting [8]) was 0.0792 (inactive); in assay [2] (setting [9]) it was -0.0817; in assay [3], -0.395 (inactive).

With `Cc1nc2ccc(-c3ncnc4sccc34)cc2c(=O)[nH]1`, the values for the fold change in assay [1] (setting [4]) and in assay [1] (setting [5]) were 0.886 (inactive) and 1.29, respectively. Further, the values for the cell count in assay [1] (setting [6]) and in assay [1] (setting [7]) were 9390 and 10600, respectively. The z-score is 0.107 (inactive) in assay [2] (setting [8]), 0.235 in assay [2] (setting [9]) and -0.465 (inactive) in assay [3].

For `Cc1ccc(Sc2cccc3nc(N)nc(N)c23)cc1`, the fold change was 1.07 (inactive) in assay [1] (setting [4]) and 0.775 in assay [1] (setting [5]). The values for the cell count in assay [1] (setting [6]) and in assay [1] (setting [7]) were 3810 and 3570, respectively. Also, the values for the z-score in assay [2] (setting [8]), in assay [2] (setting [9]) and in assay [3] were 0.0344 (inactive), 0.646 and -2.52 (inactive), respectively.

Regarding `CCOC(=O)c1c(C)nn(-c2ccc(OC)cc2)c1C`, the fold change in assay [1] (setting [4]) was 0.895 (inactive); in assay [1] (setting [5]) it was 0.849. Besides, the cell count in assay [1] (setting [6]) stood at 7720; in assay [1] (setting [7]), 8620. Moreover, the results for the z-score in assay [2] (setting [8]), in assay [2] (setting [9]) and in assay [3] were 0.662 (inactive), 0.769 and 0.595 (inactive), respectively.

As to `Cc1ccc(NC(=O)C2CC23CCCCC3)cn1` (stereo not drawn), the fold change in assay [1] (setting [4]) was 0.887 (inactive); in assay [1] (setting [5]) it was 0.564. Besides, the cell count in assay [1] (setting [6]) amounted to 8250; in assay [1] (setting [7]) it was 9300. Besides, the values for the z-score in assay [2] (setting [8]), in assay [2] (setting [9]) and in assay [3] were -0.13 (inactive), -0.332 and -0.27 (inactive), respectively.

`COc1ccc(C(=O)Nc2c(Cl)cncc2Cl)cc1OC1CCCC1`: the fold change in assay [1] (setting [4]) is 0.898 (inactive); in assay [1] (setting [5]), 0.397. Also, the results for the cell count in assay [1] (setting [6]) and in assay [1] (setting [7]) were 7850 and 8740, respectively. The z-score was 0.807 (inactive) in assay [2] (setting [8]), 0.781 in assay [2] (setting [9]) and 0.215 (inactive) in assay [3].

For the molecule `O=C1CCNC(=O)N1`, the fold change is 0.882 (inactive) in assay [1] (setting [4]) and 0.303 in assay [1] (setting [5]). The figures for the cell count in assay [1] (setting [6]) and in assay [1] (setting [7]) were 8710 and 9870, respectively. The z-score in assay [2] (setting [8]) is 0.298 (inactive); in assay [2] (setting [9]) it was 0.144; in assay [3], 0.585 (inactive).

Consider `O=C(O)c1ccc(-c2ccccc2C(F)(F)F)o1`, for which the figures for the fold change in assay [1] (setting [4]) and in assay [1] (setting [5]) were 0.879 (inactive) and 0.45, respectively. Also, the cell count in assay [1] (setting [6]) turned out to be 8380; in assay [1] (setting [7]), 9530. Further, the z-score in assay [2] (setting [8]) is 0.000745 (inactive); in assay [2] (setting [9]), -0.553; in assay [3], 0.155 (inactive).
